{"source": "PubChem BioAssay (EPA / NIEHS)", "note": "The source made the active and inactive calls. Rule for the calls: active = hit-call score of the fitted dose curve at least 0.9, where 1 is the maximum; inactive = score below 0.9.", "data": [{"read-out": "cysteine-aspartic acid protease (CASP8), CASP8 (gene 841)", "experiment": "LTEA_HepaRG_CASP8: Life Technologies and Expression Analysis (LTEA) Assay for cysteine-aspartic acid protease (CASP8) using HepaRG (AID 2283480)", "settings": "mRNA level, 48 h; actives raise or lower the signal", "experimental": "LTEA_HepaRG is a cell based, multiplexed-readout assay that uses HepaRG, a human liver cell line, with measurements taken at 48 hours after chemical dosing on a 96-well plate.LTEA_HepaRG_CASP8 is one of 102 assay component(s) measured in the LTEA HepaRG cell culture assay. It is a marker of Cell proliferation, survival, death.Data from the assay component LTEA_HepaRG_CASP8 was analyzed into 1 endpoint. This assay endpoint, LTEA_HepaRG_CASP8, was analyzed with bidirectional fitting relative to DMSO as the negative control and baseline of activity. Using a type of inducible reporter, measures of mRNA induction for gain or loss-of-signal activity can be used to understand regulation of transcription factor activity. To generalize the intended target to other relatable targets, this assay endpoint is annotated to the protease intended target family, where the subfamily is cysteine protease.\nA total of 1060 chemcials from the ToxCast library were tested in eight-point concentration-response experiments. Cell culture and cytotoxicity assays were conducted at Thermo Fisher Scientific's Custom Services facility (Madison, WI). A single lot of human HepaRG cells (Thermo Fisher Scientific, Frederick, MD) was used for the cell culture experiments. 96-well format collagen type I coated plates of human HepaRG cells were prepared using established methods. Briefly, cryopreserved HepaRG cells were thawed, plated at a density of approximately 100,000 cells/well in HepaRG Thaw, Plate, and General Purpose media (HPRG770, Thermo Fisher Scientific), and incubated for 48 hours. 0.5% DMSO was selected as vehicle control to balance the requisite need of DMSO in HepaRG cultures to maintain differentiation (for example, baseline metabolism, proportions of hepatocytes vs. cholangiocytes), while enabling further hepatic receptor pathway activation (for example, PXR and CAR) in response to chemical exposure. 48 hours after plating, the culture medium was replaced with HepaRG Serum-Free Incudtion Media. Cells were exposed to each test chemical in duplicate and maintained in CO2 incubators for another 48 hours. Chemical plates were thawed to room temperature and 200x concentrations of treatment groups were prepared. 8-point conentration-reponse curves were made with the highest exposure at 100 uM, followed by half-log dilutions, all in 0.5% DMSO. Each test plate contained variouse controls, induction positive controls (1mM phenobarbital), cytotoxicity positive controls ([…] aflatoxin B1), vehicle controls (0.5% DMSO), and total lysis controls (0.5% DMSO). Cell morphology images were taken using an Essen IncuCyte FLR automated microscope, with six 96-well plates imaged in about 24 minutes. Images were captured and exported and JPEG files. Spent culture media was transfered to black-well plates for the LDH assay, and remaining media was sorted at -80 C for later use. Cells were treated with RLT buffer and frozen until shipped for gene expression analysis. Total RNA was isolated from the cell suspension in 75 uL of Buffer RLT (Qiagen, Germantown, MD 20874) by Quintiles/Expression Analysis (Durham, NC) using a custom isolation procedure. Total RNA from each plate well was transferred to a preamplification plate. Fluidigm's 96.96 Dynamic ArrayTM (Fluidigm, Amsterdam, the Netherlands) technology was used for gene expression analyses by quantitative reverse transcription polymerase chain reaction (qRT-PCR, performed by Quintiles/Expression Analysis, Durham, NC)89. Standard TaqManTM Assays (Applied Biosystems/ThermoFisher Scientific, Foster City, CA) were used to assess the expression of 93 genes selected based on their selectivity and sensitivity to important hepatic receptors known to be modulated by environmental chemicals; importance in human hepatocyte functionality; and hepatotoxicity. […]", "values": [{"smiles": "CS(=O)(=O)c1ccc([C@@H](CC2CCCC2)C(=O)Nc2cnccn2)cc1Cl", "outcome": "inactive"}, {"smiles": "CCCCc1oc2ccccc2c1C(=O)c1cc(I)c(OCCN(CC)CC)c(I)c1", "outcome": "inactive"}, {"smiles": "CN(Cc1cnc2nc(N)nc(N)c2n1)c1ccc(C(=O)N[C@@H](CCC(=O)O)C(=O)O)cc1", "outcome": "inactive"}, {"smiles": "CCCCCCCCCCCCCCC", "outcome": "inactive"}, {"smiles": "Cc1[nH]nc2c1N=C(c1ccccc1Cl)c1cc([N+](=O)[O-])ccc1N2", "outcome": "inactive"}, {"smiles": "N=C(N)c1ccc(OCCCCCOc2ccc(C(=N)N)cc2)cc1", "AC50": "30.1 µM (active)"}, {"smiles": "OCC(CO)(CBr)CBr", "outcome": "inactive"}, {"smiles": "O=C1NS(=O)(=O)c2ccccc21", "outcome": "inactive"}, {"smiles": "CCCCC=O", "outcome": "inactive"}, {"smiles": "CN(C)CCOC(c1ccccc1)c1ccccc1", "outcome": "inactive"}, {"smiles": "CC(=O)Nc1ccc(O)cc1", "outcome": "inactive"}, {"smiles": "CCC(C)c1ccccc1O", "note": "(stereo not given)", "outcome": "inactive"}, {"smiles": "CCCCC(CC)C(=O)O", "note": "(stereo not given)", "outcome": "inactive"}, {"smiles": "O=C(CCCN1CCC(O)(c2ccc(Cl)cc2)CC1)c1ccc(F)cc1", "outcome": "inactive"}, {"smiles": "O=C(c1ccccc1)c1ccccc1", "outcome": "inactive"}]}]}
